Source: PubChem BioAssay
Pin1 inh – human Pin1 inhibition; Q13526; Pin1 FP peptide displacement, HiFluor488, 10 min; Potency, µM (doses to about 115 µM), inactives show at the highest dose activity, negative = inhibition, usual class: inhibitors; hit rate 0.009% among 390,000; active = well fitted inhibition curve with a large enough effect in the polarisation, with a control signal flat, not every such curve was filed as active; inconclusive = small, poorly fitted or top-dose-only effect, or effect the other way, or a change in a side signal; inactive = no such curve, though single readings can be large or run the other way; the % refers to the polarisation; also: potency is read from the fitted curve at half-maximal effect
Giardia kill – kills Giardia lamblia; Giardia lamblia trophozoite viability; hit rate 0.15% among 340,000; activity change, % at 7.66 µM, hits read low; AID 540267; in the data active = activity change below about -80%; inconclusive = between about -30% and that limit;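 also: parasites exposed to compound for two days anaerobically before the ATP read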
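Giardia trophozoites, 100 cells per well, were exposed to compounds for 48 hrs at 37 deg C under anaerobic conditions; viability was then read as ATP content by bioluminescence after 15-30 min at room temperature.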
TrxR1 substrate – substrates of rat thioredoxin reductase 1. O89049. purified TrxR1 substrate turnover, NADPH consumption readout. Potency, µM (titrated, usually from 114 µM), for the others: at the highest dose activity change, negative = substrate turnover. hit rate 0.01% among 390,000; also: potency is read from the fitted curve at half-maximal effect; nearly all actives have a fitted effect of over 50% in size
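Rat TrxR1, dispensed at 90 nM, was prereduced with 400 uM NADPH (final) for 5 min at ~22 deg C, then incubated with compound 15 min before 400 uM selenite. A first-read NADPH fluorescence drop versus no-compound background flagged substrates.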
GALK inh – blocks human galactokinase activity. Potency, µM (doses to about 57.5 µM), without a hit: top-dose activity change, negative = inhibition, usual class: inhibitors. P51570. hit rate 0.007% among 270,000. Purified GALK, Kinase-Glo residual ATP luminescence; also: potency is read from the fitted curve at half-maximal effect
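Kinase-Glo Plus luminescence measured ATP left after a 1 h room-temperature reaction. The reaction used 5 nM GALK, 100 uM galactose and 35 uM ATP at pH 8.0 (20 mM HEPES, 5 mM MgCl2, 60 mM NaCl, 1 mM DTT, 0.01% BSA).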
TrxR1 inh – blocks rat thioredoxin reductase 1 | hit rate 1% among 390,000 | recombinant rTrxR1, NADPH fluorescence consumption, selenite substrate | Potency, µM (titrated, usually from 114 µM), without a hit: at the highest dose activity change, negative = inhibition, actives largely listed as inhibitors | O89049; also: potency is read from the fitted curve at half-maximal effect; nearly all actives have a fitted effect of over 65% in size
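Rat TrxR1 (90 nM in the dispensed reagent) was pre-reduced with 400 uM NADPH for 5 min at room temperature, then incubated with compound for 15 min. After 400 uM selenite was added, NADPH fluorescence (Ex 340/Em 450 nm) was followed for 8 min.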
GCN5L2 inh – inhibitors of human GCN5L2 histone acetyltransferase; Q92830; GCN5L2 HAT assay, ThioGlo1 CoA-SH fluorescence; Potency, µM (titrated, usually from 58.9 µM), without a hit: at the highest dose activity change, negative = inhibition, hits mostly inhibitors; hit rate 0.21% among 390,000; also: potency is read from the fitted curve at half-maximal effect
Target sequence (Q92830 whole entry, looked up): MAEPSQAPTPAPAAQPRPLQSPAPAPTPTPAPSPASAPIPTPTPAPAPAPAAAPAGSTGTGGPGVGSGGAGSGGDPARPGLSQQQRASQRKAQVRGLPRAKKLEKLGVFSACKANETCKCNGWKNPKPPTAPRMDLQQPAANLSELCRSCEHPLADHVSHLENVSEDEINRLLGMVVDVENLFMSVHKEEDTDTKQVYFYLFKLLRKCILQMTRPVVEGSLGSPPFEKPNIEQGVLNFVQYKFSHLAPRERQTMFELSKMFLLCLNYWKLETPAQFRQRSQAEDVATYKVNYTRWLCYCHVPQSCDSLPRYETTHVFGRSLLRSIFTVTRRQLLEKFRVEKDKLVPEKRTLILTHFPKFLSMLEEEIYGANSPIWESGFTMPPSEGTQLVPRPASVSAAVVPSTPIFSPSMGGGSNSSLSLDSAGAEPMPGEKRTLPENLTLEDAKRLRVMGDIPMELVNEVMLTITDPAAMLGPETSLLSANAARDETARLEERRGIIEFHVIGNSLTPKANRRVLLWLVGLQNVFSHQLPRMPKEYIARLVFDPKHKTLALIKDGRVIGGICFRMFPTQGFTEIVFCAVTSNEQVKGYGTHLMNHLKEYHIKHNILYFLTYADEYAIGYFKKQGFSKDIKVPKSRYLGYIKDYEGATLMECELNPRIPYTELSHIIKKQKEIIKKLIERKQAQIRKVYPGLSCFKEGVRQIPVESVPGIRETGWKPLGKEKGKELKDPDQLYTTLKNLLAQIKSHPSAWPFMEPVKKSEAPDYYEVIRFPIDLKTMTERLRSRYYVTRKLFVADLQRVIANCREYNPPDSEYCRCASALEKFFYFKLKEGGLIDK
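Titration-based screen in which CoA formation is detected via maleimide probe ThioGlo1 (50uM) turning fluorescent on thiol reaction; substrates H3(1-25) 75uM and acetyl-CoA 70uM, GCN5L2 20nM, 20 min incubation at room temperature.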
Active calls of the source: *; [ ] = dose if it differs, or a comment. An excerpt weighted towards active compounds, which were near 1.3% of everything screened. Unless noted, calls follow the shape of the dose curve; as a rule, active = well fitted curve in the direction sought with a large enough effect; inconclusive = small, poorly fitted or top-dose-only effect, or another doubt; inactive = no such curve, though single readings can be large; an effect the other way counts as inactive or inconclusive. % is scaled to controls: 0 for no effect and ±100 for the full control effect.

What do the screens show for `Cc1ccc2cc(CNC(C)(C)C)c(=O)[nH]c2c1`?
Pin1 inh: -8%; Giardia kill: 10; TrxR1 substrate: 1%; GALK inh: -4%; TrxR1 inh: -13%; GCN5L2 inh: -2%

Results for Cc1cccc(C)c1NC(=O)CNC(=O)c1ccc(S(=O)(=O)NCc2ccco2)cc1 ?
Pin1 inh: -5%; Giardia kill: 2; TrxR1 substrate: 3%; TrxR1 inh: 28µM*; GCN5L2 inh: 3%

What do the screens show for `CC1(C)CC(=O)C(CS(=O)(=O)c2ccccc2)=C(Cl)C1`?
Pin1 inh: 0%; Giardia kill: 6; TrxR1 substrate: 4%; GALK inh: 6%; TrxR1 inh: 28µM*; GCN5L2 inh: -2%

How did O=[S+]([O-])(c1ccc2nsnc2c1)N1CCN([S+](=O)([O-])c2c(F)cccc2F)CC1 do in these assays?
Pin1 inh: -1%

Results for O=C(OCC#CCSc1nnc(-c2ccc(F)cc2)o1)c1ccc(F)cc1 ?
Pin1 inh: 5%

How did NC(=O)N/N=C/c1ccc([N+](=O)[O-])o1 do in these assays?
Pin1 inh: -2%; Giardia kill: inconclusive; TrxR1 substrate: -15%; TrxR1 inh: 7.1µM*; GCN5L2 inh: inconclusive

How did Cn1c(=O)[nH]c(=O)c2c1nc(Br)n2CCC(=O)c1ccccc1 do in these assays?
Pin1 inh: 0%; Giardia kill: -13; TrxR1 substrate: 5%[57.1 µM]; GALK inh: 5%; TrxR1 inh: 18µM*; GCN5L2 inh: -3%

What do the screens show for `COc1ccc(C2c3c(ncn(Cc4ccccc4)c3=N)Oc3ccc4ccccc4c32)cc1OC` (stereo not given)?
Pin1 inh: 66%

How did Cc1ccc(Cl)cc1N1CCN(Cc2nnc(-c3ccc4c(c3)OCO4)o2)CC1 do in these assays?
Pin1 inh: 49%; TrxR1 substrate: -2%; TrxR1 inh: 9%; GCN5L2 inh: -3%

How did COc1cc2nc(NC3CCN(Cc4ccccc4)CC3)nc(N3CCCN(C)CC3)c2cc1OC do in these assays?
TrxR1 substrate: 26%; TrxR1 inh: -11%

Results for CCN(C(=O)CSc1nc(C)nc2sc(C)c(C)c12)c1ccc(F)cc1 ?
Pin1 inh: 9%; Giardia kill: 10; TrxR1 substrate: -10%; TrxR1 inh: 1%; GCN5L2 inh: 1%

What do the screens show for `NC(=O)C1CCN(c2ncc(-c3ccc4c(c3)OCO4)s2)CC1`?
Pin1 inh: -12%

How did CCOC(=O)c1c(NC(C)=O)sc2c1CCC(C=O)=C2Sc1ccccc1 do in these assays?
Pin1 inh: 14%; Giardia kill: -7; TrxR1 substrate: 6%; GALK inh: 1%; TrxR1 inh: 1.3µM*; GCN5L2 inh: -4%

How did Cc1ccc(OCC(=O)c2cc(C)n(-c3ccccc3)c2C)c([N+](=O)[O-])n1 do in these assays?
Pin1 inh: 2%; Giardia kill: -102*; TrxR1 substrate: -10%; GALK inh: -2%; TrxR1 inh: -28%; GCN5L2 inh: -3%

How did COc1cc2nc(N3CCCCC3)nc(NC3CCN(C)CC3)c2cc1OC do in these assays?
TrxR1 substrate: 97%; TrxR1 inh: inconclusive

Results for CC(=O)Nc1ccc(NC(=O)COC(=O)/C(=C/c2ccccc2)n2nnnc2C)cc1 ?
Pin1 inh: 2%; Giardia kill: 5; TrxR1 substrate: 2%; GALK inh: 6%; TrxR1 inh: 71µM*; GCN5L2 inh: -4%
